Active and inactive are the calls of the source. How the source made its calls: active means hit-call score of the fitted dose curve at least 0.9, where 1 is the maximum; inactive means score below 0.9.
How the values were obtained:
Conditions in all cases: primary human HUVEC with PBMC; actives raise or lower the signal
[1] = read-out: Macrophage colony-stimulating factor (MCSF), CSF1 (gene 1435); assay: BSK_LPS_MCSF: BioMAP Diversity Plus: LPS Assay for Macrophage colony-stimulating factor (MCSF) Biomarker Activity (AID 2283083)
How it was run: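 HUVEC–PBMC co-culture, M-CSF measured by ELISA 24 h after chemical dosing. Fitted in both directions relative to DMSO as negative control; overt cytotoxicity assessed by SRB total-protein staining in parallel cultures.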

[2] = read-out: Tissue Factor, F3 (gene 2152); assay: BSK_LPS_TissueFactor: BioMAP Diversity Plus: LPS Assay for Tissue Factor Biomarker Activity (AID 2283084)
How it was run: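 Human umbilical vein endothelial cells co-cultured with PBMC were dosed with compound. Cell-surface CD142 was measured by ELISA 24 h later. Activity was fitted bidirectionally against DMSO, with SRB total-protein staining in parallel cultures for cytotoxicity.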

[3] = read-out: Tumor necrosis factor (Homo sapiens) (UniProt P01375); assay: BSK_LPS_TNFa: BioMAP Diversity Plus: LPS Assay for Tumour Necrosis Factor alpha (TNFa) Biomarker Activity (AID 2283085);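 on AC50: TNFa protein level quantified by ELISA in the co-culture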
How it was run: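 Cells (umbilical vein endothelium plus peripheral blood mononuclear cells) were dosed with chemical, incubated 24 h, then TNFa was quantified by ELISA; values derive from bidirectional fitting with DMSO as baseline.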

[4] = read-out: Vascular cell adhesion molecule 1 (VCAM1), VCAM1 (gene 7412); assay: BSK_LPS_VCAM1: BioMAP Diversity Plus: LPS Assay for Vascular cell adhesion molecule 1 (VCAM1) Biomarker Activity (AID 2283086)
How it was run: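 Cells are dosed in an LPS-stimulated endothelial/mononuclear co-culture and, after 24 h, VCAM-1 is quantified by ELISA. Activity in either direction is fitted relative to the DMSO negative control.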

CD38, CD38 (gene 952) = assay: BSK_SAg_CD38: BioMAP Diversity Plus: SAg Assay for CD38 Biomarker Activity (AID 2283087)
How it was run: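 CD38 quantified by ELISA (fluorescence) in a superantigen-activated endothelial cell–PBMC co-culture at 24 h post-dose. Activity fitted in both directions relative to DMSO; parallel SRB and Alamar Blue cytotoxicity read-outs.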

CD40, CD40 (gene 958) = assay: BSK_SAg_CD40: BioMAP Diversity Plus: SAg Assay for CD40 Biomarker Activity (AID 2283088)
How it was run: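 HUVEC plus PBMC co-culture, superantigen-activated, with CD40 read by ELISA 24 h after dosing. Curves fitted in both directions against DMSO. Overt cytotoxicity checked by parallel SRB total-protein staining.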

CD69, CD69 (gene 969) = assay: BSK_SAg_CD69: BioMAP Diversity Plus: SAg Assay for CD69 Biomarker Activity (AID 2283089);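 on AC50: cell surface CD69 protein quantified by ELISA with fluorescence detection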
How it was run: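 HUVEC co-cultured with PBMC were dosed with chemical, and CD69 was measured by ELISA with fluorescence read-out 24 h later. Bidirectional curve fitting used DMSO as negative control and activity baseline.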

[5] = read-out: Monocyte Chemoattractant Protein-1 (MCP1), CCL2 (gene 6347); assay: BSK_SAg_MCP1: BioMAP Diversity Plus: SAg Assay for Monocyte Chemoattractant Protein-1 (MCP1) Biomarker Activity (AID 2283090)
How it was run: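 Values derive from bidirectional fitting of ELISA-measured MCP1 against DMSO controls. Readings were taken 24 h after dosing human vascular endothelial cells co-cultured with peripheral blood mononuclear cells under superantigen stimulation.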

[6] = read-out: E-selectin (Homo sapiens) (UniProt P16581); assay: BSK_SAg_Eselectin: BioMAP Diversity Plus: SAg Assay for Eselectin Biomarker Activity (AID 2283091)
How it was run: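 Human umbilical vein endothelial cells co-cultured with peripheral blood mononuclear cells, SAg system. E-selectin is measured by ELISA 24 h after dosing and fitted bidirectionally against DMSO. Cytotoxicity is checked by SRB staining of parallel cultures.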

[7] = read-out: Monokine induced gamma interferon (MIG), CXCL9 (gene 4283); assay: BSK_SAg_MIG: BioMAP Diversity Plus: SAg Assay for Monokine induced gamma interferon (MIG) Biomarker Activity (AID 2283092)
How it was run: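 HUVEC plus human PBMC co-culture, chemicals dosed and MIG (CXCL9) quantified by ELISA at 24 h. Bidirectional curve fitting against DMSO as negative control and baseline, so both gain and loss of signal count as activity.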

Measured: AC50

Tumor necrosis factor (Homo sapiens), sequence (P01375 whole entry, looked up): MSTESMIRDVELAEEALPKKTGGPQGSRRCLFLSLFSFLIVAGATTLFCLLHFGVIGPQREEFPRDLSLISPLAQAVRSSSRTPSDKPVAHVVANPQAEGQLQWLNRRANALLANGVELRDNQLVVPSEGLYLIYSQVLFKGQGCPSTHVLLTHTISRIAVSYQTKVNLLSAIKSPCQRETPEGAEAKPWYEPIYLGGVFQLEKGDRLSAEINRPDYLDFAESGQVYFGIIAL
E-selectin (Homo sapiens), sequence (P16581 whole entry, looked up): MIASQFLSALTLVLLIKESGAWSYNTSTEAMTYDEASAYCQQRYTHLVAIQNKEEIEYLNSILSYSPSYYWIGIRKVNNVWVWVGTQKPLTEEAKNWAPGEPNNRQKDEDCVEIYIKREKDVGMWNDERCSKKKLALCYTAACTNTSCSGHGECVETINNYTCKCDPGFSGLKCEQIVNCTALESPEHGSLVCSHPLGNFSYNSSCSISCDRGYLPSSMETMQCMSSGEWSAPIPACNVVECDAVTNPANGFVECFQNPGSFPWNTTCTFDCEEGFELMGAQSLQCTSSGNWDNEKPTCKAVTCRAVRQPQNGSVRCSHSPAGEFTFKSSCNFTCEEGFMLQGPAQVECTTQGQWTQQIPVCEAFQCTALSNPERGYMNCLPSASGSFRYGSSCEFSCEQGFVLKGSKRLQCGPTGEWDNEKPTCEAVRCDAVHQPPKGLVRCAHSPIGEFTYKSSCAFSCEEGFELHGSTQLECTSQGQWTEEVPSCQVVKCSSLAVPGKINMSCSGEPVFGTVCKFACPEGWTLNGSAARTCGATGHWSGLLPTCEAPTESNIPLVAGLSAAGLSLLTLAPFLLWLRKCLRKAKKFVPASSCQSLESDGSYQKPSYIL

CC(=O)S[C@H](C(=O)N[C@H]1Cc2ccccc2[C@H]2CCC[C@@H](C(=O)O)N2C1=O)C(C)C
inactive: all assays above

CS(=O)(=O)c1ccc([C@@H](C[C@H]2CCC(=O)C2)C(=O)Nc2cnccn2)cc1Cl
not listed: [4]
inactive: all other assays above

CCCC(=O)O
not listed: CD40, CD40 (gene 958)
inactive: all other assays above

NCCOCCOCCN
inactive: all assays above

O=C1CCCCC1
not listed: CD40, CD40 (gene 958)
inactive: all other assays above

CN(C)CCCN1c2ccccc2Sc2ccc(Cl)cc21
active: [1] 30.1 µM | [3] 27.8 µM | [4] 29.9 µM | CD38, CD38 (gene 952) 28.8 µM | CD40, CD40 (gene 958) 29.5 µM | CD69, CD69 (gene 969) 28.6 µM | [6] 27.7 µM
inactive: [2]

CC(N)=O
not listed: CD40, CD40 (gene 958)
inactive: all other assays above

C/C=C/c1ccc(OC)cc1
inactive: all assays above

CC(C)OC(=O)C(C)(C)Oc1ccc(C(=O)c2ccc(Cl)cc2)cc1
active: [1] 27.3 µM | [4] 32.2 µM | CD38, CD38 (gene 952) 16.1 µM | [5] 20 µM | [6] 33.5 µM
inactive: [2] | [3] | [7]

O=C(NS(=O)(=O)/C=C/c1cccs1)c1ccc(F)cc1Br
active: CD40, CD40 (gene 958) 3.97 µM
inactive: all other assays above

CC1(C)C(=O)NC(=O)N1CO
inactive: all assays above

CCCCC(CC)COC(=O)CCCCCCCC(=O)OCC(CC)CCCC (configuration not stated)
not listed: [4]
inactive: all other assays above

C/C=C/C=C/C(=O)O
inactive: all assays above

CC(C)(C)c1ccccc1
not listed: CD40, CD40 (gene 958)
inactive: all other assays above

O=[Si]=O
not listed: [4]
inactive: all other assays above

CCCCCCCCCCCCCCCCO
not listed: CD40, CD40 (gene 958)
inactive: all other assays above

O=C(O)CC(O)(CC(=O)O)C(=O)O
not listed: CD40, CD40 (gene 958)
inactive: all other assays above

O=C1OC(c2ccc(O)cc2)(c2ccc(O)cc2)c2ccccc21
active: [1] 31.1 µM | [3] 20 µM | CD38, CD38 (gene 952) 28.7 µM | CD40, CD40 (gene 958) 29 µM | CD69, CD69 (gene 969) 20 µM | [5] 23 µM | [6] 23.8 µM | [7] 36.8 µM
inactive: [2]

Oc1ccc(O)cc1
inactive: [2] | [5] | [7]
active: [1] 9.78 µM | [3] 28.9 µM | [4] 20 µM | CD38, CD38 (gene 952) 36.5 µM | CD40, CD40 (gene 958) 11.4 µM | CD69, CD69 (gene 969) 20 µM | [6] 23.9 µM

CCCCCCCCCCCCCCOS(=O)(=O)O
active: CD38, CD38 (gene 952) 20 µM
not listed: CD40, CD40 (gene 958)
inactive: all other assays above

CCCCCCC(C=O)=Cc1ccccc1
inactive: [1] | [2]
active: [3] 30.1 µM | [4] 29.7 µM | CD38, CD38 (gene 952) 33.4 µM | CD69, CD69 (gene 969) 31 µM | [5] 32 µM | [6] 34.4 µM | [7] 31.5 µM

CC(=O)O[C@]1(C(C)=O)CC[C@H]2[C@@H]3C=C(Cl)C4=CC(=O)[C@@H]5C[C@@H]5[C@]4(C)[C@H]3CC[C@@]21C
active: CD40, CD40 (gene 958) 30.1 µM | CD69, CD69 (gene 969) 30.5 µM
not listed: [4]
inactive: all other assays above

CC(=O)OCC(COC(C)=O)OC(C)=O
inactive: all assays above

Oc1ccccc1O
active: [1] 3.92 µM | [4] 2.79 µM | CD40, CD40 (gene 958) 4.21 µM | CD69, CD69 (gene 969) 5.69 µM
inactive: all other assays above

CCCCOC(=O)CCCCC(=O)OCCCC
inactive: all assays above

CC(C)NCC(O)c1ccc(O)c(O)c1 (configuration not stated)
active: [3] 0.262 µM
inactive: all other assays above

O=C1c2c(O)cccc2Cc2cccc(O)c21
not listed: CD40, CD40 (gene 958)
inactive: all other assays above

CSc1ccc(Oc2ccc(S(N)(=O)=O)cc2CN(C)C)cc1C
inactive: all assays above

NC=O
not listed: [4]
inactive: all other assays above

COC(=O)[C@H]1[C@H]2C[C@@H]3c4[nH]c5cc(OC)ccc5c4CCN3C[C@H]2C[C@@H](OC(=O)c2cc(OC)c(OC)c(OC)c2)[C@@H]1OC
inactive: [6]
active: [1] 21.2 µM | [2] 7.64 µM | [3] 28.7 µM | CD38, CD38 (gene 952) 25.7 µM | [5] 22.6 µM | [7] 24.5 µM

COC(=O)CCC(=O)OC
not listed: [4] | CD40, CD40 (gene 958)
inactive: all other assays above

OCC(CO)n1cnc(-c2ccc(F)cc2)c1-c1ccnc(Oc2ccccc2)n1
active: [1] 1.72 µM | [2] 0.532 µM | CD69, CD69 (gene 969) 3.97 µM | [5] 2.02 µM
not listed: [3]
inactive: all other assays above

COC(=O)CCCC(=O)OC
not listed: [4]
inactive: all other assays above

Nc1nc(=S)c2[nH]cnc2[nH]1
not listed: [4] | CD40, CD40 (gene 958)
inactive: all other assays above

O=C(Oc1ccccc1)c1cccc(C(=O)Oc2ccccc2)c1
not listed: [4] | CD40, CD40 (gene 958)
inactive: all other assays above

CC(C)c1cccc(C(C)C)c1NC(=O)NS(=O)(=O)c1cc(C(C)(C)O)co1
not listed: [3]
inactive: all other assays above

CC(=O)OC1CC(C)OC(C)O1 (configuration not stated)
not listed: [3]
inactive: all other assays above

CO[C@@H]1COCC[C@@H]1N[C@@H]1CC[C@@](C(=O)N2CCc3ncc(C(F)(F)F)cc3C2)(C(C)C)C1
not listed: [4] | CD40, CD40 (gene 958)
inactive: all other assays above

CCCCC(CC)COP(=O)(OCC(CC)CCCC)OCC(CC)CCCC (configuration not stated)
active: [3] 5.46 µM
not listed: [4]
inactive: all other assays above

CCN(CC)CCOc1ccc(C(=C(Cl)c2ccccc2)c2ccccc2)cc1
active: [1] 9.21 µM | [2] 29.8 µM | [4] 13.2 µM | CD38, CD38 (gene 952) 8.84 µM | CD40, CD40 (gene 958) 11 µM | CD69, CD69 (gene 969) 12.4 µM | [5] 11.2 µM | [6] 13.5 µM | [7] 13.8 µM

CC(=O)CC(c1ccccc1)c1c(O)c2ccccc2oc1=O (configuration not stated)
not listed: [3]
inactive: all other assays above

CCC(C)N(C)C(=O)c1cc2ccccc2c(-c2ccccc2Cl)n1 (configuration not stated)
not listed: [4]
inactive: all other assays above

Source: PubChem BioAssay (EPA / NIEHS)
